Reference: PubChem BioAssay (NCATS)
Results filed as inconclusive are left out. Values without a mark were called inactive. Activity calls are given as the source filed them. Calls come from the whole dose curve; as a rule, active = well fitted activation curve with a large enough effect in the main read-out, with a control signal flat (not every such curve was filed as active); inconclusive = small, poorly fitted or top-dose-only effect, or effect the other way, or a change in a side signal; inactive = flat fitted curve, though single readings scatter.

Biological target: 3',5'-cyclic-AMP phosphodiesterase 4B (Homo sapiens) (UniProt Q07343)
Sequence (Q07343 whole entry, looked up): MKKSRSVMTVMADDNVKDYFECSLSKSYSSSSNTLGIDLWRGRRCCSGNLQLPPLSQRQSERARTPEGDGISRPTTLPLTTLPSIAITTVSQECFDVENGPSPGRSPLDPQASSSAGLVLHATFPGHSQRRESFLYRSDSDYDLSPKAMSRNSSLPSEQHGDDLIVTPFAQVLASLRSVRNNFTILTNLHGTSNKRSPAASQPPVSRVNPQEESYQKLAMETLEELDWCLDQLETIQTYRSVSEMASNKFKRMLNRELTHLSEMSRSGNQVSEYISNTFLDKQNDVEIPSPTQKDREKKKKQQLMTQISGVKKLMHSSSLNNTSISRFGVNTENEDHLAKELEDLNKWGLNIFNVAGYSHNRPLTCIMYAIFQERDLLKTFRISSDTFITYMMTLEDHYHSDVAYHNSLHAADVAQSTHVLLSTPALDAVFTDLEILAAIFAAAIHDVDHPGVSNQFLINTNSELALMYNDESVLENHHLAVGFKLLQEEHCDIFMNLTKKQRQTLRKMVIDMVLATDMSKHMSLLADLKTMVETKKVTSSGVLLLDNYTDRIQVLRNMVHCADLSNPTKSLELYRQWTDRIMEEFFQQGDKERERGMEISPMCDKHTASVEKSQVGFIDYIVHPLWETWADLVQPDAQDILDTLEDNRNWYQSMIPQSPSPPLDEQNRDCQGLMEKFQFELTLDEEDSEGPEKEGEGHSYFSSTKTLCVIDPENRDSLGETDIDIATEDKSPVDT
Experiment: qHTS Assay for Inhibitors of PDE-IV (AID 607); for activation (PDE inhibition): % of control where 0% means no effect
Conditions: HEK293 ACTOne CNG channel cells, membrane potential fluorescence; series mostly up to 22.9 µM; activation (PDE inhibition): at the top concentration
How it was run: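 Cell-based read-out of cAMP via a modified cyclic nucleotide-gated channel and membrane potential dye (535/590 nm) in HEK293 cells expressing PDE4 endogenously. Compounds tested up to 22.9 uM final; 100 uM RO 20-1724 reference.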
Potency is the fitted concentration of half-maximal effect.

Structure (SMILES)	activation (PDE inhibition) [%]	Potency
c1ccc2cc(CC3=NCCN3)ccc2c1	-3.66	–
CCC1(C)CC(=O)NC(=O)C1	13	–
CCCN(CCC)[C@H]1CCc2c(F)ccc(O)c2C1	–	inactive
CN1CCc2cc(O)cc3c2[C@H]1Cc1ccc(O)c(O)c1-3	-2.46	–
CCCn1c(=O)c2[nH]c(C3CCCC3)nc2n(CCCOC(=O)c2ccc(S(=O)(=O)F)cc2)c1=O	–	1.26 µM (active)
C[N+](C)(C)CCOC(=O)CBr	-2.25	–
c1ccc2c(c1)[I+]c1ccccc1-2	–	inactive
N#CC(C#N)=Cc1cc(O)c(O)c(O)c1	-6.72	–
CCCN1CCc2cc(O)cc3c2[C@H]1Cc1ccc(O)c(O)c1-3	5.27	–
C[N+](C)(C)CC#CCOC(=O)Nc1cccc(Cl)c1	-1.72	–
C[C@H](N)CN1CCc2ccc(Br)cc21	-3.04	–
Cc1c2ccncc2c(C)c2c1[nH]c1ccccc12	–	inactive
CCCCCCC(C)(C)c1ccc([C@@H]2C[C@H](O)CC[C@H]2CCCO)c(O)c1	-3.78	–
Clc1ccc(N2C[C@H]3CC[C@@H](C2)N3)nn1	1.08	–
Nc1ccc(CCN2CCN(c3cccc(C(F)(F)F)c3)CC2)cc1	-2.16	–
O=S1(=O)N(CCN2CC=C(c3c[nH]c4cc(F)ccc34)CC2)c2cccc3c2N1CCC3	-7.9	–
O=S(=O)(O)c1cc(O)ccc1O	-10.5	–
CCS(=O)(=O)Nc1cccc(C(=C2CCCCC2)c2cnc[nH]2)c1	9	–
c1cc2c(c(NC3=NCCN3)c1)CCCC2	9.31	–
CN1CCc2cccc(Cl)c2CC1	9.8	–
CCN(CCCl)Cc1ccccc1Br	-4.34	–
O=[N+]([O-])c1cc(O)c(O)c([N+](=O)[O-])c1	–	inactive
O=[N+]([O-])c1ccc2nc(N3CCNCC3)ccc2c1	-10.4	–
NC(=O)c1cc(N2CC2)c([N+](=O)[O-])cc1[N+](=O)[O-]	-14.3	–
C[N+]1(C)CCN(c2ccccc2)CC1	3.92	–
Clc1cc(I)cc(Cl)c1NC1=NCCN1	19.6	–
COc1ccc2[nH]cc(CCN)c2c1	-13.2	–
CCCN(CCC)CCc1ccc(O)c(O)c1	-9.19	–
NCCc1c[nH]c2ccc(C(N)=O)cc12	–	inactive
